Reference: PubChem BioAssay (NCI)
Compounds without any hit were thinned out: in the full panel of roughly 79,000, 15% have a hit. Unmarked numbers belong to inactive results. Calls of active or inactive are those of the source. Rule as the data show it: active = growth inhibition above about 70%; inactive = the rest.

Experiments:
[1] = NCI Yeast Anticancer Drug Screen. Data for the rad50 strain (AID 155);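 also: 0% = growth of vehicle-only cultures of the same strain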; conditions: S. cerevisiae rad50 strain growth inhibition; at 50.0 µM; active compounds read high
Procedure, shortened: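 Compounds were tested on a yeast strain with an engineered DNA damage repair alteration; the reported value is growth inhibition normalised to vehicle treatment.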

[2] = NCI Yeast Anticancer Drug Screen. Data for the mec2-1 strain (AID 157); conditions: S. cerevisiae mec2-1 strain, at 50.0 µM, active compounds read high
Procedure, shortened: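 Cells of the genetically defined mec2-1 yeast strain are incubated with test compound. Inhibition of growth is calculated against vehicle-treated controls.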

[3] = NCI Yeast Anticancer Drug Screen. Data for the sgs1 mgt1 strain (AID 161);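 also: 0% = growth of cultures given vehicle only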; conditions: S. cerevisiae sgs1 mgt1 strain, at 50.0 µM, active compounds read high
Procedure, shortened: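 Mutant yeast exposed to compound; growth scored against vehicle-only wells.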

[4] = NCI Yeast Anticancer Drug Screen. Data for the cln2 rad14 strain (AID 165);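 also: 0% = growth equal to vehicle treated cultures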; conditions: S. cerevisiae cln2 rad14 strain, at 50.0 µM, active compounds read high
Procedure, shortened: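 The screen exposed genetically defined yeast (cln2 rad14) to test compounds and scored growth inhibition relative to vehicle-treated controls.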

[5] = NCI Yeast Anticancer Drug Screen. Data for the bub3 strain (AID 167); conditions: S. cerevisiae bub3 mutant strain, at 50.0 µM, active compounds read high
Procedure, shortened: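 Growth of a checkpoint-deficient yeast mutant is measured after compound exposure. Values represent inhibition relative to vehicle.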

[6] = NCI Yeast Anticancer Drug Screen. Data for the mlh1 rad18 strain (AID 175); conditions: S. cerevisiae mlh1 rad18 strain growth inhibition; at 50.0 µM; active compounds read high
Procedure, shortened: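 Compound-treated yeast growth, normalised to vehicle controls. Strain bears defined DNA repair mutations.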

Row | Structure (SMILES) | growth inhibition [1] | growth inhibition [2] | growth inhibition [3] | growth inhibition [4] | growth inhibition [5] | growth inhibition [6]
1 | OC(CN(C1CCCCC1)C1CCCCC1)c1ccnc2c(Cl)cc(Cl)cc12 (stereo unspecified) | -21.8% | -1% | 7.3% | 0.6% | -6.3% | 18.4%
2 | O=Cc1cccc2ccc3cccc(C(=O)O)c3c12 | 34% | 12% | 17.9% | 13.2% | 30.1% | -8.7%
3 | CCCCCCCCCCCCOC(=O)CSC#N | -5.65% | -38% | -31.9% | -67.5% | -39.6% | -14.1%
4 | CN(c1ccccc1)c1cc2c(cc1[N+](=O)[O-])no[n+]2[O-] | 97.8% (active) | 98.7% (active) | 98.3% (active) | 98% (active) | 98.2% (active) | 98.8% (active)
5 | CCN(CC)Cc1cc(OC(=O)c2cc(OC)c(OC)c(OC)c2)cc(C(=O)OC)c1 | 3.2% | 3.7% | -19.1% | -32% | 8.5% | -10.3%
6 | COC(=O)c1c(O)cc(OC)cc1OCc1ccccc1 | 10.7% | -4.4% | -4.8% | 27.6% | 31.4% | 2.95%
7 | Nc1cccc(N)n1.[Cu+2] | -20.1% | -12.1% | -13.8% | -13.2% | -15% | -14.2%
8 | CN(C)c1nnnn1-c1ccccc1 | 5.15% | 5.05% | 12.3% | -21.9% | 9.5% | 0.45%
9 | CC(C)(C)C1CCC2c3c([nH]c4ccccc34)C3C(=O)N(c4ccc(Br)cc4)C(=O)C3C2C1 (stereo unspecified) | 12.8% | 11.8% | 8.05% | -35.6% | 13.8% | 6.15%
10 | CCC(OC(=O)Nc1ccc(S(=O)(=O)NC2CCCCC2)cc1)c1ccco1 (stereo unspecified) | 26.9% | 3.65% | 26.8% | 10.8% | 5.65% | 4.15%
11 | c1ccc(-c2nc3ccccc3nc2-c2ccc(Cc3ccc(-c4nc5ccccc5nc4-c4ccccc4)cc3)cc2)cc1 | 39.5% | 19.1% | 15.4% | 21.2% | -6.5% | 25.1%
12 | Nc1ccc(-c2ccc(N=C(/C=N/O)NO)cc2)cc1 | -7.05% | -4.25% | 2.4% | -46% | 12.2% | -2.15%
13 | COC(=O)c1ccc(OC(=O)Nc2ccc(SC)cc2)cc1 | 3.2% | 40.5% | 25.4% | -3.4% | 34.2% | 11.7%
14 | COc1ccc(/C=C/C(C)=O)c(OC)c1 | 3% | -12.3% | 2.15% | -20.6% | 0.05% | -4.95%
15 | Cc1ccc(SCC(=O)O)c(C)c1 | 27.1% | 17.9% | 18.1% | 14% | 7.65% | -13.5%
16 | CC(C)CCCC(C)C1CCC2C3CCC4CC(N5CCCCC5)CCC4(C)C3CCC12C (stereo unspecified) | 5.5% | -9.6% | -16.1% | -20.8% | 4.55% | 17.1%
17 | CCOC(=O)C(=Cn1ccc(=O)[nH]c1=S)C(=O)OCC | -4.6% | -31.1% | -23.9% | 9.35% | -11.6% | -10.3%
18 | CC(C)=CCCC(C)(OC1OC(COC2OCC(O)C(O)C2O)C(O)C(O)C1O)C1CCC2(C)C1C(O)CC1C3(C)CCC(OC4OC(CO)C(O)C(O)C4OC4OC(CO)C(O)C(O)C4O)C(C)(C)C3CCC12C (stereo unspecified) | -15.8% | -26.1% | -6.05% | 6.6% | 4.55% | 18.4%

Row | Structure (SMILES) | growth inhibition [1] | growth inhibition [2] | growth inhibition [3] | growth inhibition [4] | growth inhibition [5] | growth inhibition [6]
19 | O=C(Nc1cccnc1)c1ccc([N+](=O)[O-])s1 | 11.1% | 0.6% | 29.3% | 9.25% | 11.1% | 16.1%
20 | O=C(OCOC(=O)N1CCOCC1)N1CCOCC1 | 2.3% | -7.25% | 1% | 17.6% | -1.9% | -5.2%
21 | Cn1cnc(N2CCCC2)c(C#N)c1=S | 3.45% | -4.95% | -4.7% | -12.2% | 2.55% | 0.25%
22 | C#CC(C)(O)CCCCCCC (stereo unspecified) | 18.3% | -27.1% | 4% | -22.8% | -12.4% | 5%
23 | CC[n+]1ccnc2ccccc21 | -11.6% | -8% | -1.35% | -7.9% | 11.6% | 14%
24 | O=C(CC(=O)c1ccc(Cl)cc1)c1ccc(Cl)cc1 | 12.9% | 14.5% | -3.95% | 0.35% | 8.9% | 4.45%
25 | CCCNS(=O)(=O)c1ccccc1C(=O)NC1CCCCC1 | 3.25% | -9.9% | 4.05% | 10.8% | -19.7% | 22.2%
26 | CC1=CC(=O)N2[C@H](OC[C@@H]2C(C)C)O1 | 6.4% | -2.35% | 2.15% | 14.7% | -20.2% | 9.5%
27 | COc1cccc(NC(=O)C(=O)C2C=CCS2(=O)=O)c1 (stereo unspecified) | 0.4% | -0.65% | -31.4% | -6.6% | -28.3% | -13%
28 | Nc1c(C(=O)Nc2ccc(S(N)(=O)=O)cc2)[n+]([O-])c2ccccc2[n+]1[O-] | -7.9% | -9.8% | 0.5% | 1% | -9.95% | -6.45%
29 | COC(=O)C(Nc1ccc(OC)cc1)c1ccccc1 (stereo unspecified) | -3.85% | -1.35% | -8.6% | -21.6% | 4% | -13.6%
30 | COc1ccc(N/N=C2\CCOc3ccc(C)cc3C2=O)cc1 | 53.6% | 27.8% | 42.5% | 14.6% | 52% | 46.7%
31 | Nc1nnc2nc(CC(=O)c3cccc([N+](=O)[O-])c3)c(CC(=O)c3cccc([N+](=O)[O-])c3)nn12 | 4.5% | 4.2% | 9.35% | 18.2% | 18.6% | 14.8%
32 | CCN(CC)CCN1C(=O)NC2(CCCCC2)C1=O | 19.5% | -0.8% | 18.8% | 16% | 10.6% | 20.8%
33 | C=C(C)C1CC=C(C)/C(=N\O)C1 (stereo unspecified) | -5.15% | -9.9% | -17.4% | 3.05% | 15% | -5.6%
34 | CCCCCOc1ccc(C(=O)OC)cc1 | -25.9% | -5.15% | 6.2% | -22.8% | -0.1% | -20%
35 | O=c1[nH]nc(Cc2ccc(Cl)cc2)n1CCO | 8.2% | 5.95% | 19.6% | 3.75% | 5.85% | -21.1%
36 | Cc1cc(Cl)cc2c1NC(=O)C2(O)CC(=O)c1ccco1 (stereo unspecified) | 6.55% | -12.4% | -13.8% | 9.65% | -11.7% | -4.65%
